TIM10 inh: TIM10 yeast growth inhibition | S. cerevisiae TIM10 strain growth, BacTiter-Glo luminescence, 24 h | inhibition, % at 10 µM | actives 1.4% (n = 330,000);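 active = inhibition of 40% or more at the single tested concentration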;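 also: wild-type TIM10 isogenic control strain grown at permissive 25 °C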
SKKanGAS inh: SKKanGAS growth inhibition; inhibition, % at 7.5 µM; S. pyogenes SKKanGAS, kanamycin growth, BacTiter-Glo, 6 h; actives 1.3% (n = 300,000);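 active = mean replicate score, as percent of positive control median, at least 50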;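 also: strain carries kanamycin resistance gene driven by streptokinase promoter and grows in 40 µg/ml kanamycin; loss of luminescence reflects streptokinase promoter inhibition or plain growth inhibition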
ATG4B inh: inhibitors of human ATG4B cysteine protease; ATG4B cleavage of LC3-PLA2, NBD-HPC fluorescence, 1 h; inhibition, % at 8.33 µM; actives 0.51% (n = 340,000); in the data active = inhibition above about 40%
Target sequence (Q9Y4P1 whole entry, looked up): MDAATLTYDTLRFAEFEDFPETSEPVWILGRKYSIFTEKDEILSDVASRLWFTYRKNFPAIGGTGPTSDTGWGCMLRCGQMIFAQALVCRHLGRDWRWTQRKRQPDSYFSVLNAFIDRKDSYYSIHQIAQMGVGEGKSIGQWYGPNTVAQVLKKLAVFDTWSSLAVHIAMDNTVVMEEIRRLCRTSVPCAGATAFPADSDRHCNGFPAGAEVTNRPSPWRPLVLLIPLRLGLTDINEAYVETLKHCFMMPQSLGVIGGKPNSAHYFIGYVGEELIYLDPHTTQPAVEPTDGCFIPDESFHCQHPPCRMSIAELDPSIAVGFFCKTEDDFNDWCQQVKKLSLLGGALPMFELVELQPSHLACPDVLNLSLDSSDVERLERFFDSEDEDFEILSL
tim10-1 inh: growth inhibitors of tim10-1 mutant yeast; actives 2.2% (n = 330,000); AID 463190; S. cerevisiae tim10-1 ts strain growth, BacTiter-Glo, 24 h; inhibition, % at 20 µM;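 active = inhibition of at least 40%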;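 also: mutant grown at 25 °C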
PfHsp90 set2: reduces growth (ATP signal) of yeast expressing P. falciparum Hsp90. S. cerevisiae expressing PfHsp90, BacTiter-Glo ATP, 48 h; yeast lacking PDR1 and PDR3 efflux regulators. inhibition, % at 9.4 µM. actives 0.32% (n = 310,000). AID 504621;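 active = every replicate shows inhibition above about 80%, whatever the replicate mean, limit read from the data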
tim23-1 inh: growth inhibitors of tim23-1 mutant yeast; S. cerevisiae tim23-1 growth, BacTiter-Glo luminescence, 24 h; inhibition, % at 20 µM; actives 1.3% (n = 330,000);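 active = growth inhibition of the mutant yeast at or above 50%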;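 also: temperature-sensitive mutant grown at 25 °C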
tim10-1 confirm: tim10-1 yeast growth inhibition, confirmed | actives 56% (n = 7,400) | S. cerevisiae tim10-1 ts strain growth, BacTiter-Glo, 24 h | shares compounds with tim10-1 inh | inhibition, % at 20 µM;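 active = inhibition of yeast growth at or above a set limit in either of two repeat tests at 20 µM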;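 also: tim10-1 mutant grown at permissive 25 °C to find synthetic lethal compounds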
Each line names hits and unclear results; the compound was inactive in the other large screens (follow-up assays come after a bar, where shown). In the library only some 4.7% were active in any assay of this set; here they are far more common.

CNC(=O)NC(=O)CSc1ccc(S(=O)(=O)N2CCOCC2)cn1	none (no result: SKKanGAS inh)
OCC1CCCN(c2nc(CN3CCCCC3)nc3scc(-c4ccccc4)c23)C1 (stereo not given)	tim10-1 inh 40.2 | tim10-1 confirm inactive
COc1ccc(S(=O)(=O)N/N=C(/C)c2ccc(Cl)cc2)cc1	tim10-1 inh 52 (no result: PfHsp90 set2) | tim10-1 confirm 44
COc1cc(/C=C/C(=O)O)cc(S(=O)(=O)Nc2ccc3[nH]c(=O)[nH]c3c2)c1OC	none
COc1cccc(Nc2nc(C)nc3c2oc2ccccc23)c1	tim10-1 inh 43.2 | tim10-1 confirm inactive
COc1ccccc1NC(CC(=O)c1ccccc1)C(=O)OCC(=O)c1ccc(Br)cc1 (stereo not given)	tim10-1 inh 45 | tim10-1 confirm 37
COc1ccc(N2CCN(S(=O)(=O)c3c[nH]c(=O)[nH]c3=O)CC2)cc1	none
Oc1ccc(-c2csc(-c3cccnc3)n2)cc1O	none
Cc1cccc(Cc2cnc(NC(=O)C3=NCCN3)s2)c1	none (no result: PfHsp90 set2)
COc1ccc(C(C(=O)NCC2CCCO2)N(C(=O)Cn2nnc3ccccc32)c2ccc(NC(C)=O)cc2)c(OC)c1 (stereo not given)	none
C=CC(C)(C)c1c(O)c(CC=C(C)C)c(O)c2c(=O)c3ccc(O)c(O)c3oc12	SKKanGAS inh 103.3, tim10-1 inh 43.6, PfHsp90 set2 105.5 | tim10-1 confirm 29.4
Cc1cccc(/C=C(\C#N)C(=O)Nc2ccccn2)c1	none
Cc1csc(NC(=O)CCCC(=O)O)c1-c1nc2ccccc2s1	none
O=C(CSC(=S)N1CCCCC1)N1N=CCC1c1ccccc1 (stereo not given)	tim10-1 inh 41 | tim10-1 confirm 32
COc1ccc([C@H]2/C=C\CN(C(=O)[C@H](Cc3ccccc3)NC(=O)OCC3c4ccccc4-c4ccccc43)CC(=O)N2Cc2ccc(F)cc2)cc1	tim10-1 inh 95.4 (no result: PfHsp90 set2) | tim10-1 confirm inactive
Cc1ccc(S(=O)(=O)N2CCN(C(=O)COC(=O)/C=C/c3ccc(C(F)(F)F)cc3)CC2)c(C)c1	none (no result: TIM10 inh, SKKanGAS inh, tim10-1 inh, tim23-1 inh)
O=C(O)Cc1sc(Nc2ccccc2)nc1-c1ccc(Cl)cc1	tim10-1 inh 40.4 | tim10-1 confirm inactive
Cc1c(C(=O)NCC2COc3ccccc3O2)oc2ccc(S(=O)(=O)N3CC(C)CC(C)C3)cc12 (stereo not given)	none
Cc1cccc(NS(=O)(=O)c2cnc[nH]2)c1	none
CCN(CC)CCN1C(=O)C(=O)/C(=C(/O)c2ccc3c(c2)CC(C)O3)C1c1ccc(OC)cc1 (stereo not given)	none
c1ccc(-c2noc(CN3CCN(C(c4ccccc4)c4ccccc4)CC3)n2)cc1	tim10-1 inh 45 | tim10-1 confirm inactive
Cc1cc(C(F)(F)F)n2nc(-c3cnn(C)c3C(F)(F)F)c(Br)c2n1	tim10-1 inh 40.8 | tim10-1 confirm inactive
Cc1nc2ccccc2c2oc(C(=O)NCC3COc4ccccc4O3)cc12 (stereo not given)	tim10-1 inh 41 (no result: PfHsp90 set2) | tim10-1 confirm inactive
COc1ccc(S(=O)(=O)N2CCN(c3ccccc3OC)CC2)cc1	tim10-1 inh 43 | tim10-1 confirm 34
Cc1cc(C)cc(NC(=O)c2sc3nc4n(c(=O)c3c2C)CCC4)c1	tim10-1 inh 43 | tim10-1 confirm inactive
COc1ccc(/C=N/Nc2nc(Nc3ccccc3)nc(N3CCCC3)n2)cc1[N+](=O)[O-]	none
COCCn1c(N)c(C(=O)OCc2ccccc2)c2nc3ccccc3nc21	tim10-1 inh 42.7 (no result: PfHsp90 set2) | tim10-1 confirm inactive
CC1(C)S[C@@H]2[C@H](NC(=O)C(C(=O)O)c3ccccc3)C(=O)N2[C@H]1C(=O)O (stereo not given in full)	none (no result: SKKanGAS inh)
CCCCOc1ccc(C2=CSC3=NCCN23)cc1[N+](=O)[O-]	none
COCCNC(=O)c1cc2c(s1)-c1ccc(Cl)cc1SC2	tim10-1 inh 42 | tim10-1 confirm 41
O=c1cccccc1NN=C1CCCCC1	none
Cc1ccc(C)c(N2CCN(C(=O)CCC(=O)Nc3nnc(C(F)(F)F)s3)CC2)c1	tim10-1 inh 55 | tim10-1 confirm inactive
CCOC(=O)c1cc(NC(=O)Nc2ccccc2OC)c(C)nc1C	tim10-1 inh 41.1 | tim10-1 confirm inactive
COC(=O)Cc1cn(-c2ncc(C(F)(F)F)cc2Cl)c2ccccc12	none
Cc1ccc(S(=O)(=O)N(C)C)cc1NC(=S)NC(C)CCCC(C)C (stereo not given)	none
C/C1=C\CCC2C(/C=C(\C)CC1)OC(=O)C2CN1CCCCC1 (stereo not given)	tim10-1 inh 40 | tim10-1 confirm 43
CC(=O)N1CCN(c2cc(N3CCc4ccccc4C3)c(F)cc2[N+](=O)[O-])CC1	tim10-1 inh 52 (no result: PfHsp90 set2) | tim10-1 confirm 32
CCCCC(=O)Nc1ccc(NC(=S)NC(=O)CCCCl)cc1OC	tim10-1 inh 48 | tim10-1 confirm 39
Cc1ccc(C(=O)Nc2ccc(C(=O)N3CCCCC3C)cc2)cc1 (stereo not given)	tim10-1 inh 47 | tim10-1 confirm inactive
O=C(NCc1ccco1)c1cc(S(=O)(=O)N2CCOCC2)ccc1Cl	none
CN(CC(=O)Nc1cccc(F)c1)C(=O)c1ccc(N2CCCC2)c([N+](=O)[O-])c1	none
BrC(=C\c1ccccc1)/C=N/Nc1nc2ccccc2[nH]1	tim10-1 inh 54 | tim10-1 confirm 32
CCN(CC)c1ccc(S(=O)(=O)N2CCOCC2)cc1NC(=O)CN1CCc2ccccc2C1	tim10-1 inh 49.9 | tim10-1 confirm inactive
O=C(Nc1cccc(S(=O)(=O)N2CCCCCC2)c1)c1ccc(Cl)nc1	none (no result: SKKanGAS inh, PfHsp90 set2)
CCOC(=O)c1sc(NC(=O)c2ccncc2)c(C#N)c1C	none
CCc1nnc(SCC(=O)N2CCCC(N3CCN(c4ccccc4C)CC3)C2)o1 (stereo not given)	none
COc1ccc(-n2ncc(S(=O)(=O)c3ccccc3)c2-c2ccc(Cl)cc2)cc1	tim10-1 inh 41 | tim10-1 confirm inactive
Cc1ccccc1-c1n[nH]c(=S)n1Cc1ccccc1	tim10-1 inh 40 | tim10-1 confirm inactive
Cc1cc(C)c(OCC(=O)Nc2ccc(S(=O)(=O)N3CCCC3)cc2)c(C)c1	tim10-1 inh 41 | tim10-1 confirm 39
CCOC(=O)N1CCN(S(=O)(=O)c2ccc(OCC(=O)OC)c(C)c2)CC1	none (no result: PfHsp90 set2)
Cc1ccc(S(=O)(=O)NCc2ccccc2)cc1	none
CCOc1ccc(-n2c(CCc3ccccc3)n[nH]c2=S)cc1	tim10-1 inh 41 | tim10-1 confirm inactive
Cc1nc(Nc2cccc(Cl)c2)c2oc3ccccc3c2n1	none
Cc1ccc(NS(=O)(=O)N2CCOCC2)cc1Cl	none
Cc1nnc(NC(=O)Cc2cccs2)s1	none
O=C(O)c1ccc(N=Nc2c(O)[nH]c3ccccc23)cc1	none
CCN1CCN(S(=O)(=O)c2ccc(Cl)c(C(=O)N(C)Cc3ccccc3)c2)CC1	tim10-1 inh 98.4 (no result: SKKanGAS inh) | tim10-1 confirm inactive

From PubChem
